RXFP1 antagonist = RXFP1 (human) relaxin receptor antagonism. HEK293-RXFP1, relaxin-stimulated cAMP HTRF, 30 min; hits give low values. hit rate 0.59% among 350,000. Q9HBX9. activity change, negative = inhibition, % at 57.5 µM;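 active = activity change of -60% or lower, but not beyond a set lower limit; inconclusive = change between -60% and -40%, or beyond the set limit; inactive = change above -40%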; also: % is scaled to controls: 0 for no effect and ±100 for the full control effect
Target sequence (Q9HBX9 whole entry, looked up): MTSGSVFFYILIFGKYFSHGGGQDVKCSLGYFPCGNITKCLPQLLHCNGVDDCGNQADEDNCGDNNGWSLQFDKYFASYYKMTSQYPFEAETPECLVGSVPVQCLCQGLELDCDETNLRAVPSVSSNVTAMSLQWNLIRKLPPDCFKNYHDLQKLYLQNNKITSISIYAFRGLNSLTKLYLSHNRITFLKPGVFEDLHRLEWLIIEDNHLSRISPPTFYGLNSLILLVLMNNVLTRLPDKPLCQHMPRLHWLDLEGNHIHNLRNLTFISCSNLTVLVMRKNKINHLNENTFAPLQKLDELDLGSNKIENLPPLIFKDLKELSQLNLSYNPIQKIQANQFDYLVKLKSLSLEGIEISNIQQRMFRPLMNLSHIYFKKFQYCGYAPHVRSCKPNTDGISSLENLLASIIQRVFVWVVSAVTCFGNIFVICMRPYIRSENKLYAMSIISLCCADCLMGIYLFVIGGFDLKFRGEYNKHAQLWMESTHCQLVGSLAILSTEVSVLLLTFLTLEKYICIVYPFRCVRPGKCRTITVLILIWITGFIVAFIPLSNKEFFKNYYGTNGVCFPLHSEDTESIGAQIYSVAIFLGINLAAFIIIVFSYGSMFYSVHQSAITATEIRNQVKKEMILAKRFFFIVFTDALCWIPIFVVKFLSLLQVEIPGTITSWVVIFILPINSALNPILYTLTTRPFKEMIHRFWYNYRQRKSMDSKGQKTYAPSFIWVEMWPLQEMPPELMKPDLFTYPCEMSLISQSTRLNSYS
RXFP1 ag = activates the human relaxin receptor RXFP1 | Q9HBX9 | HEK293T-RXFP1 cAMP TR-FRET, 30 min; response scale: percent of porcine relaxin response, buffer zero | Potency, µM (titrated, usually from 57.5 µM), for the others: at the highest dose activation, most hits filed as activators | hit rate 0.3% among 370,000 | AID 2676; also: potency is read from the fitted curve at half-maximal effect; % is scaled to controls: 0 for no effect and ±100 for the full control effect; nearly all actives have a fitted effect of over 60% in size
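Agonist response is measured as cAMP accumulation in an RXFP1-transfected HEK293T line under PDE4 inhibition. Values are scaled between buffer-only and 29 nM porcine relaxin, and EC50s come from standard Hill equation fits.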
PTHR1 agonist = PTHR1 (human) receptor agonism | Potency, µM (doses to about 115 µM), without a hit: at the highest dose activation, usual class: activators | HEK293 GP2 PTHR1 cells, GloSensor cAMP luminescence, 1 h | hit rate 0.075% among 410,000; also: potency is read from the fitted curve at half-maximal effect; nearly all actives have a fitted effect of over 55% in size
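HEK-293-derived GP2 cells expressing PTHR1 and a GloSensor cAMP reporter, 3,000/well, plated overnight, given luciferin plus IBMX (each 0.5 mM as added) for 1 h at 37 °C, then compound for 1 h at 37 °C. Luminescence was read after 15 min at room temperature.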
NPSR antagonist = antagonists of human neuropeptide S receptor cAMP signaling; CHO-NPSR cells, cAMP TR-FRET, antagonist mode; Potency, µM (titrated, usually from 38.3 µM), inactives show top-dose activity change, negative = inhibition, most hits filed as inhibitors; hit rate 1% among 220,000; also: potency is read from the fitted curve at half-maximal effect; % is scaled to controls: 0 for no effect and ±100 for the full control effect; nearly all actives have a fitted effect of over 50% in size
TSHR antag = human thyrotropin receptor antagonism | P16473 | TSHR-expressing cells, TSH-stimulated cAMP HTRF, 2 h; hits give low values | activity change, negative = inhibition, % at 11.5 µM | hit rate 0.2% among 330,000;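 active = activity change below a set negative limit, meaning inhibition stronger than a set level, cut at about -70% in these data; inconclusive = activity change between two set negative limits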; also: % is scaled to controls: 0 for no effect and ±100 for the full control effect
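Inhibition of cAMP made by TSHR-expressing cells under TSH stimulation (4nM final, EC80; 2 h, 37 deg C) is quantified with a one-step lysis HTRF kit, anti-cAMP cryptate versus cAMP-d2.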
TCR act = activators of T cell receptors | Potency, µM (series often up to 9.22 µM), inactives show top-dose activation of IL-2 secretion, actives largely listed as activators | 330,000 tested, under 10 active | primary human leukocytes, anti-CD3, IL-2 HTRF, 48 h | AID 504894; also: % of control where 0% means no effect
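Human primary leukocytes + a-CD3 beads + cpd, 48 hr; IL-2 in supernatant by HTRF (ex 320nm / em 665nm). No co-stimulatory signal supplied.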
An asterisk follows results filed as active; i = inactive; ? = inconclusive; . = no result given; [ ] = another dose, or the depositor's remark. This excerpt belongs to a sample that is enriched for hits. Unless noted, calls follow the shape of the dose curve; as a rule, active = well fitted curve in the direction sought with a large enough effect; inconclusive = small, poorly fitted or top-dose-only effect, or another doubt; inactive = no such curve, though single readings can be large; an effect the other way counts as inactive or inconclusive.

SMILES	RXFP1 antagonist	RXFP1 ag	PTHR1 agonist	NPSR antagonist	TSHR antag	TCR act
Oc1c(C(Nc2cccc(C(F)(F)F)c2)c2ccncc2)ccc2cccnc12 (centres undefined)	-60.8*	1.8%	i	-25.2%	-2.8	0.9%
Cc1ccc(NC(=O)C2CCCN(S(=O)(=O)c3cn(C(C)C)cn3)C2)c(C)c1 (centres undefined)	.	0.6%	-4.6%	.	.	.
COc1ccc(S(=O)(=O)N2c3ccc(Cl)cc3[C@@](O)(c3ccccc3Cl)[C@H]2C(=O)N2CCC[C@@H]2C(N)=O)cc1OC	-15.9	.	.	.	.	.
CC[C@H](C)NC(=O)c1ccc(Cn2c(=S)[nH]c3c([nH]c4ccc(OC)cc43)c2=O)cc1	-64.1*	3.5%	i	5.0%	19.5	0.5%[46.1 µM]
CCC(Oc1ccc(F)cc1)C(=O)Nc1cc(-c2ccc(C)cc2)no1 (centres undefined)	?	-1.2%	-12.2%	.	.	.
Cc1oc(-c2ccccc2)nc1CCC(=O)c1ccc(CC2SC(=O)NC2=O)cc1 (centres undefined)	-36.8	.	.	.	.	.
CC1CC(C)CN(CCCNC(=O)CN2C(=O)COc3ccc(S(=O)(=O)N4CCOCC4)cc32)C1 (centres undefined)	9.6	1.6%	i	.	-104.3*	-5.4%
CCOC(=O)c1scc(-c2ccccc2)c1S(=O)(=O)N1CCN(c2ccc(Cl)cc2)CC1	.	0.5%	-27.5%	.	.	.
Cc1ccc(C2C(C(=O)c3cccs3)=C(O)C(=O)N2c2nnc(C)s2)cc1 (centres undefined)	-0.6	20µM*	-26.2%	-55.5%	28.0	-6.0%
Cn1c([N+](=O)[O-])cnc1N1CCN(c2nncs2)C1=O	12.6	15.8µM*	6.2%	-7.6%	8.6	4.1%
CC1CCC/C=C/C(=O)c2c(O)cc(O)cc2CC(=O)O1 (centres undefined)	.	-0.2%	-96.3%	5.01µM*	-12.3	-13.0%
CC(C)Cn1c(SCC(=O)NC(=O)NC2CCCC2)nc2ccccc21	-66.0*	0.5%	-4.9%[57.5 µM]	-24.5%[46.1 µM]	-8.5	3.0%
COc1ccccc1NC(=O)Nc1nc(CC(=O)NCc2ccc(F)cc2)cs1	-76.2*	-1.5%	-23.1%	.	-11.6	-3.0%
Cc1c(NC(=O)Nc2ccccc2Cl)c(=O)n(-c2ccccc2)n1C	3.0	1.9%	-1.2%	-14.1%	-79.8*	-2.8%
O=[N+]([O-])c1ccc(C=CC=Cc2ccccc2)cc1	-8.2	.	i	.	.	.
Cc1ccc(CCNC(=O)CN2C(=O)COc3ccc(S(=O)(=O)N4CCC(C)CC4)cc32)cc1	?	-2.7%	-11.8%	.	-136.4*	-2.8%
CC(=O)Nc1ccc(NC(=O)CN(C)S(=O)(=O)c2ccc3c(c2)CCC(=O)N3)cc1	-85.8*	-0.3%	i	.	-3.7	4.8%
O=C(c1ccc(-c2ccc([N+](=O)[O-])cc2)o1)N1CCCCCCC1	-71.5*	0.6%	-23.5%	.	-15.7	-2.1%
COc1ccc(/C=C/c2nc(-c3ccccc3O)n[nH]2)cc1OC	-99.9*	-1.0%	-0.3%	-4.7%	-24.4	4.1%[46.1 µM]
CC(C)c1ccc(OCC(=O)Nc2ccc(S(=O)(=O)Nc3ncccn3)cc2)cc1	.	2.4%	i	.	.	.
Cc1ccc(Cn2cc(SCC(=O)Nc3nccs3)c3ccccc32)cc1	4.6	-4.5%	-9.6%	10µM*	-12.5	1.1%
CC[N+](CC)(CC)CCOC(=O)C(C1CCCC1)C1CCCC1	-10.7	.	.	.	.	.
O=C(Nc1ccc(NC(=O)c2cccs2)cc1)c1cccc(Br)c1	-6.6	3.8%	i	.	.	.
CC(C)CCN(Cc1ccco1)S(=O)(=O)c1csc(C(N)=O)c1	5.4	-0.4%	i	.	-14.9	7.6%
O=C(Nc1c(C(=O)N2CCN(c3ccccc3F)CC2)oc2ccccc12)c1cccc(F)c1	-9.2	-1.2%	i	.	.	.
SMILES	RXFP1 antagonist	RXFP1 ag	PTHR1 agonist	NPSR antagonist	TSHR antag	TCR act
CCN(CC)S(=O)(=O)c1ccc2c(c1)N(CC(=O)NCCCN1CCN(c3cc(C)ccc3C)CC1)C(=O)CO2	-21.9	-0.5%	-2.5%	.	.	.
CC1=CC2C(C(O)CC3(C)C2CC(C)C32OCOC23COCO3)C2(C)C/C(=C\O)C(=O)C=C12 (centres undefined)	-75.7*	.	-54.2%	.	.	-7.3%
O=[N+]([O-])c1ccc(Cl)c2c1C1C=CCC1C(c1ccccn1)N2 (centres undefined)	-117.6*	-1.9%	-20.4%	40.2%	-6.4	0.0%
Cc1ccc([N+](=O)[O-])cc1N=Nc1c(-c2ccc([N+](=O)[O-])cc2)[nH]n(C(N)=S)c1=O	-6.0	0.0%	-47.1%	10µM*	-35.9	-4.5%
O=S(=O)(Nc1ccc(O)c(Sc2nc3ccccc3s2)c1)c1cccc2ccccc12	-16.5	0.9%	i	?	-88.0*	-7.6%[46.1 µM]
O=C(COc1ccccc1Cl)Nc1ccc(Cl)c(-c2nc3ccccc3o2)c1	-10.5	0.2%	-16.5%	.	.	.
CC(=O)O[C@@H]1C(=O)O[C@H]2[C@@H]1OC(=O)[C@@H]2OC(C)=O	21.1	.	.	.	.	.
CCOCCCNC(=O)Cn1nc(CC)n2c(cc3c(OC)cccc32)c1=O	1.3	0.6%	i	.	.	.
CCCCCC1Nc2cc(C(F)(F)F)c(S(N)(=O)=O)cc2S(=O)(=O)N1 (centres undefined)	-1.5	.	.	.	.	.
COc1cccc(C(=O)Nc2ccc3nc(SCC(=O)N4CCOCC4)sc3c2)c1	-96.0*	-1.0%	-12.5%	.	.	.
O=C(CCC1N=C2c3ccccc3N=C(SCC(=O)Nc3ccc(F)cc3)N2C1=O)NCc1cccs1 (centres undefined)	-20.5	3.7%	i	.	.	.
CC(C)C(O)(c1ccccc1)C(CN1CCOCC1)c1ccccc1 (centres undefined)	-11.6	1.9%	-8.3%	.	-8.4	9.8%
Cc1ccc(C2CC(c3ccccc3)=NN2c2ccc(S(N)(=O)=O)cc2)cc1 (centres undefined)	.	.	-16.6%	.	.	.
Cc1c(/C=N\NC(=O)C2(C)CC2(Cl)Cl)cnn1C (centres undefined)	.	3.6%	i	1.4%	-4.1	-0.4%[46.1 µM]
CCN(CC)c1ccc(NC(=O)C2CCN(c3nnc(-n4cccc4)s3)CC2)c(C)c1	.	-1.4%	-44.2%	.	.	.
Cc1cc(O)c(C(C)C)cc1NC(=O)Nc1ccc([N+](=O)[O-])cc1	?	.	i	.	.	-0.1%
CCOC(=O)CN1CCCC1=O	2.8	.	.	.	.	.
COCCn1c(=S)[nH]c2sc3c(c2c1=O)CCC(C)C3 (centres undefined)	-24.8	?	i	.	-8.4	-1.1%
CCC(=O)O[C@]1(C(=O)COC)[C@@H](C)C[C@H]2[C@@H]3CCC4=CC(=O)C=C[C@]4(C)C3(F)[C@@H](O)C[C@@]21C (some centres undefined)	-31.4	.	.	.	.	.
